# ± gives the standard deviation of the averaged measurements. About 5,400 targets were measured; listed, in parts, are those with the largest changes and a random draw of the rest.
# Target: T1, UniProt Q9NPI1|Q9NPI1-2
# T1 sequence (whole entry): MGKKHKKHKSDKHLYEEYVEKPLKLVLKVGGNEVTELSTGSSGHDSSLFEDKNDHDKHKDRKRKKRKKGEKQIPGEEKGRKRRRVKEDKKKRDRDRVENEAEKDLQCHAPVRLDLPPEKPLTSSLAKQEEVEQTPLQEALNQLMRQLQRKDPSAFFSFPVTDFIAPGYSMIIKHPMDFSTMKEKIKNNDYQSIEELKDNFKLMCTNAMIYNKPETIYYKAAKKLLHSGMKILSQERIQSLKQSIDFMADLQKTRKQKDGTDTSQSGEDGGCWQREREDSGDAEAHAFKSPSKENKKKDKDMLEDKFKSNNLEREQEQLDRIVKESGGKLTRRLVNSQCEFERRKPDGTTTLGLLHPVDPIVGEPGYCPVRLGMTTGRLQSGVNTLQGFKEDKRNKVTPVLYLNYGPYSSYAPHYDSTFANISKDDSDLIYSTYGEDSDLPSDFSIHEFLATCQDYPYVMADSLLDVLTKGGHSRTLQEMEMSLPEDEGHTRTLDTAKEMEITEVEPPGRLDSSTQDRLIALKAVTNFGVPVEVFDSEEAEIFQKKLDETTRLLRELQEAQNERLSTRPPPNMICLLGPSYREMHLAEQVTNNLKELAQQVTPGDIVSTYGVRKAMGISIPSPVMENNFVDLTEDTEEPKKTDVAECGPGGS
# Test: NP40-soluble protein abundance relative to vehicle (solubility fold change) (ratio); higher = more soluble protein in presence of GTP
# Description: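 Solubility proteome profiling in Jurkat crude lysate. Lysate was treated with Mg-GTP (0.1-10 mM) for 10 min at room temperature and 3 min at 37 °C, then solubilised with 0.8% NP40 and benzonase, followed by ultracentrifugation. Proteins were quantified by TMT10 LC-MS/MS; the value is the NP40-soluble abundance relative to the NP40-processed vehicle, from 3 independent experiments.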
smiles,measurement,setting,value
Nc1nc2c(ncn2[C@@H]2O[C@H](COP(=O)(O)OP(=O)(O)OP(=O)(O)O)[C@@H](O)[C@H]2O)c(=O)[nH]1 [guanosine triphosphate],NP40-soluble protein abundance,concentration: 0.1mM,1.09 ± 0.029
same,NP40-soluble protein abundance,concentration: 0.5mM,1.11 ± 0.036
same,NP40-soluble protein abundance,concentration: 1mM,1.22 ± 0.041
same,NP40-soluble protein abundance,concentration: 2mM,1.36 ± 0.098
same,NP40-soluble protein abundance,concentration: 4mM,1.4 ± 0.18
same,NP40-soluble protein abundance,concentration: 6mM,1.47 ± 0.2
same,NP40-soluble protein abundance,concentration: 8mM,1.58 ± 0.32
same,NP40-soluble protein abundance,concentration: 10mM,1.56 ± 0.28
